aSyn 5UTR act = Activators via SNCA 5'UTR binding, MLPCN. 7.1% of 300,000 active. activity score, % (tested at 7.5 µM), hits read low. alpha-synuclein 5'UTR reporter, activators screen. AID 1814, 2009; in the data active = activity score below about -60%
Each line names hits and unclear results; the compound was inactive in the other large screens. Only a sample is shown.

C#CCn1cccc(C(=O)Nc2ccc(OC)cc2)c1=O	aSyn 5UTR act -63
Cn1ccnc1Sc1ccc(/C=N/NC(=O)c2ccccc2O)cc1[N+](=O)[O-]	aSyn 5UTR act -62
COc1ccccc1OCCSc1nnnn1C1CCCCC1	aSyn 5UTR act -81
CC(C)N1C(=O)CC(Nc2ccc(N3CCOCC3)cc2)C1=O (stereo unspecified)	aSyn 5UTR act -145
C/C(=N\NC(=O)c1ccccc1O)c1ccc(NC(=O)Cc2ccccc2)cc1	aSyn 5UTR act -71
CC(C)C(=O)Nc1cccc(NC(=O)c2cc3ccccc3o2)c1	aSyn 5UTR act -108
CC1(C)CC(=O)c2sc(NC(=O)c3ccc4ncsc4c3)nc2C1	aSyn 5UTR act -76.6
Cc1nc2oc(C(=O)c3ccccc3)c(N)c2c2c1COC(C)(C)C2	aSyn 5UTR act -83
NS(=O)(=O)c1cccc(NC(=O)c2cc3ccccc3o2)c1	aSyn 5UTR act -71
Cc1ccc2nc(-c3ccc(NC(=S)NC4CC(C)(C)NC(C)(C)C4)cc3)sc2c1	none
Cc1cc(NC(=S)NC(=O)C2CC2)ccc1Br	aSyn 5UTR act -114.0
Cc1ccc(NC(=S)N=Nc2c(O)n(C)c3ccc(S(=O)(=O)N4CCOCC4)cc23)cc1	none
CCOC(=O)c1cnc(SCCc2ccccc2)nc1N	aSyn 5UTR act -102
Clc1ccc(-c2cnc3n2CCC3)cc1	aSyn 5UTR act -103.1
CCNS(=O)(=O)c1ccc(NC(=O)Nc2ccccc2OC)cc1	aSyn 5UTR act -79.2
Cc1c(NC(=O)c2cc(-n3cnnc3)ccc2Cl)cccc1-c1nc2ccccc2s1	aSyn 5UTR act -90
Clc1ccc(N=C2SCC3CCCCN23)cc1 (stereo unspecified)	aSyn 5UTR act -144.7
O=C(CSc1ccc(Br)cc1)N1CCOCC1	aSyn 5UTR act -65
O=C1c2c(Br)c(Br)c(Br)c(Br)c2C(=O)N1c1ccccn1	aSyn 5UTR act -112.3
O=C1C(Cl)=C(Nc2ccccc2O)C(=O)N1CCc1ccccc1	aSyn 5UTR act -87
COc1ccccc1-c1nnc(SCC(=O)OC(C)C)o1	aSyn 5UTR act -83
O=C1NC(=Nc2ccc(O)cc2)S/C1=C/c1ccco1	aSyn 5UTR act -88
c1coc(-c2nnc(-c3cccs3)o2)c1	aSyn 5UTR act -99
CC1C(=O)C(C)C(c2ccc(Cl)cc2)NC1c1ccc(Cl)cc1 (stereo unspecified)	none
Cc1ccc(C(=O)NCCCc2ccccc2)s1	aSyn 5UTR act -137
O=S(=O)(Cc1cc(-c2ccccc2)no1)c1ccccc1	aSyn 5UTR act -77
COc1ccc2cc(C(=O)NCc3ccco3)c(=O)oc2c1	aSyn 5UTR act -93
O=c1[nH]c2ccc(NCc3ccc(OCc4ccccc4Cl)cc3)cc2[nH]1	aSyn 5UTR act -80
CCCCOc1ccc(-n2nc(C)cc2C)nn1	aSyn 5UTR act -72
O=C(Nc1cccc(Br)c1)c1cc2ccccc2o1	aSyn 5UTR act -184
CCOc1ccc(N2C(N)=NC(N)=NC2(C)C)cc1	none
N#Cc1cccc(NC(=O)CSc2ccc3c4c(cccc24)C(=O)c2ccccc2-3)c1	aSyn 5UTR act -154.4
Cc1ccccc1N/N=C1\CCCNC1=O	aSyn 5UTR act -100
CC1CCc2nc(NC(=O)Cc3cccs3)sc2C1 (stereo unspecified)	aSyn 5UTR act -160
Cc1ccc(C(=O)Nc2nccs2)s1	aSyn 5UTR act -87.2
O=C(Nc1ncc(Cc2ccccc2Cl)s1)C1CCCO1 (stereo unspecified)	aSyn 5UTR act -89
CCOC(=O)c1c(C)[nH]c(N=Nc2ccccc2Cl)c1C	aSyn 5UTR act -119
CCN(CC)c1ccc2cc(C(N)=O)c(=N)oc2c1	aSyn 5UTR act -67
COc1cccc(OCc2cc(C(=O)NC3CCOCC3)no2)c1	aSyn 5UTR act -139
OCCc1ccc(O)c(-n2nc3ccccc3n2)c1	aSyn 5UTR act -117
CC1CCC(NC(=O)Cn2c(=O)[nH]c3ccsc3c2=O)CC1 (stereo unspecified)	aSyn 5UTR act -130
O=C(Nc1nccs1)c1ccc(-c2ccc(F)c(Cl)c2)o1	aSyn 5UTR act -151
CCCCOc1ccc(N(CC(=O)NCc2ccccc2)C(=O)c2csnn2)cc1	aSyn 5UTR act -69
CN(C)N=Nc1ccc(-c2cn(Cc3ccccc3)cn2)cc1	aSyn 5UTR act -74
COc1ccc(C(=O)Nc2nccs2)cc1OC	aSyn 5UTR act -71
CCCn1c(O)c(N=Nc2ccc3ccccc3n2)c2ccccc21	aSyn 5UTR act -177
O=C(C1=NN[C@@H]2C(=O)N(c3cccc(F)c3)C(=O)[C@H]12)c1ccc2ccccc2n1	aSyn 5UTR act -79.1
Cc1csc(SCC(=O)Nc2sccc2C(N)=O)n1	aSyn 5UTR act -110
c1ccn2cc(CSc3nnc4ccccn34)nc2c1	aSyn 5UTR act -90
CSc1ccc(/C=N/NC(=O)c2ccc(O)cc2)cc1	aSyn 5UTR act -117
Cc1sc2nc3ccc(NCc4ccco4)nn3c(=O)c2c1C	aSyn 5UTR act -119
CN(C)CCNc1oc(/C=C/c2ccccc2)nc1C#N	aSyn 5UTR act -98
